Measurements reported in PubChem BioAssay AID1159580 (chemical genetic matrix, 2015).
Values joined by “and” are separate entries in the source; they are usually repeats but may differ in a detail not shown here. Identical values can stand only once. In all, about 5,500 compounds went through this assay and about 2,000 (36%) were called active. Not shown: some 18% with an inconclusive outcome. No stated cut-off is given here; in the data, active means normalized growth mostly below about 0.91 (no sharp cut-off); inconclusive means no clear call, values can overlap the other calls; inactive means mostly above about 0.92. The list shows a part of the results.

Experiment: chemical genetic growth profiling, strain panel (AID 1159580);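 further: tested at 20 µM; growth read once vehicle control cultures reached saturation at 30 °C; 1 = growth at the plate median or of vehicle wells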
Settings: S. cerevisiae deletion strains, growth OD

Measured: normalized growth

CN(C)CCC(c1ccc(Br)cc1)c1ccccn1 (centres undefined)
inactive: locus YAL013W, strain DEP1, stronger effect = lower value 0.982 and 1 | locus YAL021C, strain ccr4, stronger effect = lower value 0.958 | locus YAL026C, strain drs2, stronger effect = lower value 0.996 | locus YAL030W, strain snc1, stronger effect = lower value 0.975 | locus YAL040C, strain CLN3, stronger effect = lower value 1.11 | locus YBL061C, strain skt5, stronger effect = lower value 0.991 | locus YBR009C, strain hhf1, stronger effect = lower value 0.999 | locus YBR021W, strain FUR4, stronger effect = lower value 0.975 | locus YBR023C, strain chs3, stronger effect = lower value 0.993 | locus YBR171W, strain sec66, stronger effect = lower value 0.974 | locus YBR229C, strain ROT2, stronger effect = lower value 0.978 | locus YBR231C, strain swc5, stronger effect = lower value 0.983 | locus YBR279W, strain paf1, stronger effect = lower value 0.976 | locus YCL011C, strain gbp2, stronger effect = lower value 0.97 | locus YCL016C, strain dcc1, stronger effect = lower value 0.979 | locus YCL029C, strain bik1, stronger effect = lower value 0.979 | locus YCL061C, strain MRC1 (second series), stronger effect = lower value 1 | locus YCL069W, strain vba3, stronger effect = lower value 0.985 | locus YCR088W, strain abp1, stronger effect = lower value 0.983 | locus YDL005C, strain med2, stronger effect = lower value 0.975 | locus YDL035C, strain GPR1, stronger effect = lower value 0.991 | locus YDL040C, strain nat1, stronger effect = lower value 0.967 | locus YDL074C, strain BRE1, stronger effect = lower value 0.952 | locus YDL101C, strain DUN1, stronger effect = lower value 0.984 | locus YDL134C, strain PPH21, stronger effect = lower value 0.983 | locus YDL185W, strain tfp1, stronger effect = lower value 0.998 | locus YDL192W, strain arf1, stronger effect = lower value 0.997 | locus YDR001C, strain nth1, stronger effect = lower value 0.974 | locus YDR069C, strain doa4, stronger effect = lower value 0.929 | locus YDR101C, strain arx1, stronger effect = lower value 0.967 | locus YDR137W, strain rgp1, stronger effect = lower value 1.01 | locus YDR150W, strain NUM1, stronger effect = lower value 0.997 and 1.01 | locus YDR159W, strain sac3, stronger effect = lower value 0.962 | locus YDR162C, strain NBP2, stronger effect = lower value 0.991 | locus YDR195W, strain ref2 0.96 | locus YDR297W, strain sur2, stronger effect = lower value 0.973 | locus YDR318W, strain mcm21, stronger effect = lower value 0.985 | locus YDR334W, strain swr1, stronger effect = lower value 0.956 | locus YDR335W, strain msn5, stronger effect = lower value 0.992 | locus YDR388W, stronger effect = lower value 0.99 | locus YDR392W, strain spt3, stronger effect = lower value 0.997 | locus YDR502C, strain sam2, stronger effect = lower value 0.984 | locus YEL003W, strain gim4, stronger effect = lower value 0.969 | locus YEL037C, strain rad23, stronger effect = lower value 0.981 | locus YEL061C, strain CIN8 (second series), stronger effect = lower value 0.989 | locus YEL061C, strain CIN8, stronger effect = lower value 0.994 | locus YER002W, strain NOP16, stronger effect = lower value 1.01 | locus YER015W, strain faa2, stronger effect = lower value 0.992 | locus YER016W, strain bim1, stronger effect = lower value 0.935 | locus YER110C, stronger effect = lower value 0.985 | locus YER111C, strain swi4, stronger effect = lower value 0.977 | locus YER155C, strain BEM2 (second series), stronger effect = lower value 1 | locus YER155C, strain BEM2, stronger effect = lower value 0.959 | locus YER167W, strain BCK2, stronger effect = lower value 0.992 | locus YFR010W, strain ubp6, stronger effect = lower value 0.986 | locus YGL078C, strain dbp3, stronger effect = lower value 0.987 | locus YGL086W, strain mad1, stronger effect = lower value 1 | locus YGL167C, strain pmr1, stronger effect = lower value 0.988 | locus YGL173C, strain kem1, stronger effect = lower value 0.975 | locus YGL227W, strain vid30, stronger effect = lower value 0.985 | locus YGL240W, strain doc1, stronger effect = lower value 0.995 | locus YGL248W, strain PDE1, stronger effect = lower value 0.974 | locus YGL253W, strain hxk2, stronger effect = lower value 0.991 | locus YGR078C, strain PAC10, stronger effect = lower value 0.992 and 1.01 | locus YGR135W, strain pre9, stronger effect = lower value 0.977 | locus YGR229C, strain SMI1, stronger effect = lower value 0.987 | locus YGR252W, strain gcn5, stronger effect = lower value 1.04 | locus YHR013C, strain ard1, stronger effect = lower value 0.956 | locus YHR027C, strain rpn1, stronger effect = lower value 0.952 | locus YHR030C, strain SLT2, stronger effect = lower value 0.992 and 0.989 | locus YHR079C, strain IRE1 (second series), stronger effect = lower value 0.99 | locus YHR079C, strain IRE1, stronger effect = lower value 0.99 | locus YHR094C, strain hxt1, stronger effect = lower value 0.994 | locus YHR129C, strain ARP1, stronger effect = lower value 0.986 | locus YHR142W, strain chs7, stronger effect = lower value 0.995 | locus YHR200W, strain rpn10, stronger effect = lower value 0.984 | locus YIL066C, strain RNR3, stronger effect = lower value 0.989 | locus YIL073C, strain SPO22, stronger effect = lower value 1.04 | locus YIL125W, strain kgd1, stronger effect = lower value 0.998 | locus YIR030C, strain dcg1, stronger effect = lower value 0.985 | locus YJL092W, strain hpr5, stronger effect = lower value 0.967 | locus YJL095W, strain BCK1 (second series), stronger effect = lower value 0.972 | locus YJL095W, strain BCK1, stronger effect = lower value 0.966 and 0.986 | locus YJL115W, strain asf1, stronger effect = lower value 0.941 | locus YJL129C, strain trk1, stronger effect = lower value 0.952 | locus YJL134W, strain LCB3, stronger effect = lower value 0.989 | locus YJL154C, strain vps35, stronger effect = lower value 0.955 | locus YJL164C, strain tpk1, stronger effect = lower value 0.991 | locus YJL166W, strain qcr8, stronger effect = lower value 0.973 | locus YJL168C, strain set2, stronger effect = lower value 0.993 | locus YJL187C, strain SWE1 (second series), stronger effect = lower value 0.978 | locus YJR043C, strain POL32, stronger effect = lower value 0.983 | locus YJR066W, strain TOR1, stronger effect = lower value 0.967 | locus YJR075W, strain HOC1, stronger effect = lower value 0.975 and 1.03
